# Shown is part of a subset that was picked to be rich in hits.
# nsP2pro inh: inhibitors of chikungunya virus nsP2 protease | Q8JUX6 | FRET peptide cleavage, nsP2pro, fluorescence 1 h | Potency, µM (series often up to 24.9 µM), inactives show at the highest dose activity change, negative = inhibition, actives largely listed as inhibitors | hit rate 1.1% among 31,000 | AID 1964107; further: nearly all actives have a fitted effect of over 60% in size
#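 Recombinant nsP2pro (150 nM) was preincubated with compound 15 min at room temperature in 10 mM Tris-HCl pH 8.0, 0.01% Tween 20. Peptide 2 FRET substrate (2.5 uM) was then added and fluorescence read after 1 h. Seven-point series, up to 25 uM.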
# nsP2 cell sec: cell-based CHIKV nsP2 protease inhibition, secondary | cell-based CHIKV nsP2 protease reporter assay | Potency, µM (highest dose often 51.1 µM), without a hit: at the top dose activity change, negative = inhibition, most hits filed as inhibitors | AID 1964100 | hit rate 10% among 450 | shares compounds with nsP2pro inh; further: nearly all actives have a fitted effect of over 70% in size
# CHIKV NSP2 FL: full-length CHIKV NSP2 protease inhibition, selectivity; shares compounds with nsP2pro inh; Full-length CHIKV NSP2 protease enzymatic counterscreen; Potency, µM (highest dose often 50.7 µM), without a hit: at the highest dose activity change, negative = inhibition, hits mostly inhibitors; hit rate 39% among 410; further: nearly all actives have a fitted effect of over 65% in size
# Furin counterscr: selectivity counter-screen for CHIKV nsP2 protease inhibitors: human furin; hit rate 6% among 410; Recombinant human furin enzymatic counterscreen, fluorogenic substrate; Potency, µM (top dose mostly 50.6 µM), without a hit: top-dose activity change, negative = inhibition, most hits filed as inhibitors; shares compounds with nsP2pro inh; AID 1964102
# nsP2 NS23 pep: blocks CHIKV nsP2 protease cleavage of endogenous NS2/3 peptide; shares compounds with nsP2pro inh; Purified CHIKV nsP2 protease, endogenous NS2/3 peptide cleavage; Potency, µM (top dose mostly 51 µM), for inactives: top-dose activity change, negative = inhibition, most hits filed as inhibitors; hit rate 34% among 410; further: nearly all actives have a fitted effect of over 55% in size
# Papain cs: inhibits papain in a CHIKV nsP2 protease selectivity counterscreen. purified papain protease activity, enzymatic inhibition. AID 1964104. hit rate 5% among 410. Potency, µM (highest dose often 51 µM), without a hit: at the highest dose activity change, negative = inhibition, actives largely listed as inhibitors. shares compounds with nsP2pro inh
# nsP2pro conf qHTS: CHIKV nsP2 protease inhibition, confirmatory qHTS | shares compounds with nsP2pro inh | CHIKV nsP2 protease enzymatic activity, qHTS | Potency, µM (series often up to 25.5 µM), for inactives: at the highest dose activity change, negative = inhibition, actives largely listed as inhibitors | hit rate 43% among 410 | AID 1964105; further: nearly all actives have a fitted effect of over 75% in size
# HCV NS3 counter: inhibits HCV NS3/4A protease in an nsP2pro selectivity counterscreen; shares compounds with nsP2pro inh; HCV NS3/4A protease biochemical counterscreen; Potency, µM (series often up to 50.9 µM), usual class: inhibitors; hit rate 20% among 410; AID 1964106; further: nearly all actives have a fitted effect of over 55% in size
# Starred values were filed as active, the others as inactive; i = inactive; ? = inconclusive; [ ] = another dose, or the depositor's remark. The call rests on the fitted dose curve. On the % scale 0 is the no-effect control and ±100 the full control effect; potency means the concentration at half of the fitted maximal effect.
SMILES,nsP2pro inh,others
O=C(NCc1ccccc1)c1cn(C2CNC2)nn1,-30%,
Cn1cccc1-c1noc(C2CCN(C(=O)CCCc3ccccc3)C2)n1 (centres undefined),i,
Nc1cccc(C(OCCN2CCCCC2)c2cc3nccc(C(=O)O)c3s2)c1 (centres undefined),-7%,
O=C1Nc2ccccc2/C1=C\c1ccc(C(=O)O)cc1,i,
Cc1cccc(-c2cc(-c3ccccc3)nc(SCC(=O)Nc3ccccc3)c2C#N)c1,-9%,
Nc1cc(NC(=O)Nc2nnc(-c3ccncc3)s2)ccc1Cl,i,
CCN1CCN(C(=O)c2cc(-c3ccccc3OC)c3nncn3n2)CC1,-4%[39.2 µM],
Cc1ccc(NC(=O)C(C)C)cc1C1CCN(Cc2ccc(Oc3ccc(F)c(F)c3)cc2)CC1,41%,
Cc1nnc(-c2cnn(C)c2)n1CCCn1ccnc1,1%,
CN1CCN(c2nc(-c3ccc(C(=O)NC4(C(=O)NCC#N)CCCCC4)cc3)cs2)CC1,1%,
O=S(=O)(Nc1nc2ccccc2s1)c1ccc(NCc2ccc(Br)cc2O)cc1,i,
O=C(NCc1nnc(-c2cc3ccccc3[nH]2)s1)c1ccccc1,-1%,
Cc1cc(C)nc(NC(=S)N2CCN(c3ncnc4ccccc34)CC2)c1,-5%,
Cc1sc2c(c1C)c(=O)n(Cc1ccccc1)c(=O)n2Cc1ccc(F)cc1,-13%,
N[C@H](CO)C(=O)O,-26%,
CCCNC(=O)N[C@@H]1CCC[C@@H](C(=O)NCCOC)CC(=O)N(C)C1,4µM*,nsP2 cell sec=21%;CHIKV NSP2 FL=15µM*;Furin counterscr=?;nsP2 NS23 pep=24µM*;Papain cs=4%;nsP2pro conf qHTS=4.1µM*;HCV NS3 counter=?
CCOc1ccc(CCNC(=O)c2cccc(C(=O)c3ccccc3)c2)cc1OCC,-16%,
COc1ccc2ccccc2c1CN(C)CC(=O)Nc1ccc(N2CCOCC2)cc1,-8%,
Cn1ccc(C(=O)NCc2nnc3n2C(C(=O)NCC2CC2)CC3)n1 (centres undefined),7.9µM*,nsP2 cell sec=10%;CHIKV NSP2 FL=?;Furin counterscr=-6%;nsP2 NS23 pep=?;Papain cs=3%;nsP2pro conf qHTS=?;HCV NS3 counter=11µM*
Cc1ccc(CCNC(=O)c2c(C)nn(-c3ccc(F)cc3)c2-n2cccc2)cc1,-17%,
Cc1cn(-c2cc(F)cc(NC(=O)c3ccc(C)c(Nc4nccc(-c5cccnc5)n4)c3)c2)cn1,i,
CC(C)NCC(C(=O)N1CCN(c2ncnc3c2C(C)CC3O)CC1)c1ccc(Cl)cc1 (centres undefined),7%,
CC(=O)c1cccc(NC(=O)NC[C@H]2C[C@@H]3CCN2C[C@@H]3c2cc(-c3ccc(F)cc3)nc(C)n2)c1,i,
CNc1nc(C#N)c(-c2cccc3ccccc23)o1,-4%,
CNC[C@H](O)c1cccc(O)c1,2%,
SMILES,nsP2pro inh,others
CCN(CC)C(=O)[C@@H]1CCC[C@@H](NC(=O)c2ccc(OC)cc2)CN(C)C(=O)C1,i,
Cn1c(C(=O)Nc2ccc3c(c2)OCO3)cc2c1CCN(Cc1cccc(F)c1)C2,-9%,
Cc1ncc(COP(=O)(O)O)c(C=O)c1O,?,nsP2 cell sec=-11%;CHIKV NSP2 FL=-11%;Furin counterscr=4%;nsP2 NS23 pep=3%;Papain cs=153%;nsP2pro conf qHTS=-9%;HCV NS3 counter=i
CC(CCc1ccc(O)cc1)NCC(O)c1ccc(O)cc1 (centres undefined),1%,
C/C(=N\N=C(N)N)c1cc(NC(=O)CCCCCCCCC(=O)Nc2cc(/C(C)=N/N=C(N)N)cc(/C(C)=N/N=C(N)N)c2)cc(/C(C)=N/N=C(N)N)c1,5.6µM*,nsP2 cell sec=71%;CHIKV NSP2 FL=13µM*;Furin counterscr=12µM*;nsP2 NS23 pep=13µM*;Papain cs=-17%;nsP2pro conf qHTS=6.3µM*;HCV NS3 counter=12µM*
C[S+](=O)([O-])N1CC2(CCN(Cc3ccc(Cl)cc3)C2)Cc2ccccc21 (centres undefined),-2%,
Cc1cccc(C(=O)Nc2c(N3CCCCC3)c(-c3cccc(F)c3)nn2C)c1,3%,
CC(=O)NC1CC2(CCN(C(=O)CCCNC(=O)OC(C)(C)C)CC2)Oc2ccccc21 (centres undefined),?,nsP2 cell sec=-4%;CHIKV NSP2 FL=-72%;Furin counterscr=-4%;nsP2 NS23 pep=?;Papain cs=-4%;nsP2pro conf qHTS=?;HCV NS3 counter=?
COc1ccc(N2CCN(C(c3ccccc3)c3nnc(-c4ccccc4Cl)o3)CC2)cc1 (centres undefined),?,nsP2 cell sec=?
Cc1ccc(S(=O)(=O)c2nc(-c3ccccc3F)oc2NCc2ccccc2)cc1,-2%,
Cc1ccnc(NC(=S)N[C@H]2CCN(c3cccc(C(F)(F)F)c3)C2)c1,i,
Cc1cc(CC(C)C[Si](C)(O[Si](C)(C)C)O[Si](C)(C)C)c(O)c(-n2nc3ccccc3n2)c1 (centres undefined),2%[5.1 µM],
Cc1cc(NC(=O)Nc2nnc(-c3ccncc3)s2)ccc1Br,-17%,
O=C(O)c1cccc(O)c1O,-21%,
CCCCCCCCCCCC(=O)OCN1C(=O)CCc2ccc(OCCCCN3CCN(c4cccc(Cl)c4Cl)CC3)cc21,-1%[5.1 µM],
Cn1sc(=O)n(Cc2ccccc2)c1=O,6.2µM*,nsP2 cell sec=?;CHIKV NSP2 FL=12µM*;Furin counterscr=?;nsP2 NS23 pep=9.2µM*;Papain cs=-4%;nsP2pro conf qHTS=4µM*;HCV NS3 counter=i
COC1=Cc2c(nc3n(c2=O)C(C)C(=O)NC3(O)C(C)C)OC=C1 (centres undefined),?,nsP2 cell sec=-4%[33.5 µM];CHIKV NSP2 FL=0%[33.5 µM];Furin counterscr=-13%[33.5 µM];nsP2 NS23 pep=-23%[33.5 µM];Papain cs=-13%[33.5 µM];nsP2pro conf qHTS=?;HCV NS3 counter=i
Cc1ccc([S+](=O)([O-])N2CC3(Cc4ccccc4N([S+](C)(=O)[O-])C3)C2)cc1,4%,
Cc1cc(=O)oc2cc(SC3=NS(=O)(=O)c4ccccc43)ccc12,0%,
OC[C@H]1C[C@@H](NCc2ccc(F)cc2)[C@H](O)[C@@H]1O,-5%[39.2 µM],
